Experimental data as given in PubChem BioAssay (NCI).
This is part of a sample that, as a whole, favours compounds with a hit. Of some 83,000 tested, about 20% had one in any assay.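 Testing used 96-well plates and a 48-hour single-concentration exposure. Example: -40 means 40% of the starting cells died.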 Calls of active or inactive are those of the source. The calls were made as follows: active = growth percent below 10; inactive = the rest.

Tests used:
Assay in all cases: NCI-60 one-dose screen, 48 h (100 = growth as untreated, 0 = no growth, -100 = all killed)
Settings in all cases: 10 µM unless noted
SR leukemia = test system: SR leukemia
RPMI-8226 leukemia = test system: RPMI-8226 leukemia
OVCAR-8 ovarian = test system: OVCAR-8 ovarian
OVCAR-5 ovarian = test system: OVCAR-5 ovarian
OVCAR-4 ovarian = test system: OVCAR-4 ovarian
SK-OV-3 ovarian = test system: SK-OV-3 ovarian
IGROV1 ovarian = test system: IGROV1 ovarian
OVCAR-3 ovarian = test system: OVCAR-3 ovarian
HS 578T breast = test system: HS 578T breast
NCI/ADR-RES ovarian = test system: NCI/ADR-RES ovarian

Measured: growth

C/C=C(/C(=C/C)c1ccc(O)cc1)c1ccc(O)cc1
active: OVCAR-3 ovarian -1.49%
inactive: SR leukemia 15.5% | RPMI-8226 leukemia 18.3% | OVCAR-8 ovarian 48.3% | OVCAR-5 ovarian 50.1% | OVCAR-4 ovarian 58.6% | SK-OV-3 ovarian 10.7% | IGROV1 ovarian 36.2% | HS 578T breast 25.6% | NCI/ADR-RES ovarian 24.3%

CCOC(=O)OCC(=O)[C@@]1(O)CC[C@H]2[C@@H]3CCC4=CC(=O)CC[C@]4(C)[C@H]3[C@@H](O)C[C@@]21C
inactive: SR leukemia 109% | RPMI-8226 leukemia 64.3% | OVCAR-8 ovarian 94.5% | OVCAR-5 ovarian 83.2% | OVCAR-4 ovarian 104% | SK-OV-3 ovarian 68.4% | IGROV1 ovarian 87.5% | OVCAR-3 ovarian 112% | HS 578T breast 123% | NCI/ADR-RES ovarian 91%

O=C(C(=O)c1cc(Br)ccc1O)c1cc(Br)ccc1O
inactive: SR leukemia 24.3% | RPMI-8226 leukemia 16.6% | OVCAR-8 ovarian 64.2% | OVCAR-5 ovarian 93.4% | OVCAR-4 ovarian 42.2% | SK-OV-3 ovarian 79.6% | IGROV1 ovarian 32.3% | OVCAR-3 ovarian 15.9% | HS 578T breast 38.8% | NCI/ADR-RES ovarian 32.8%

O=C(Nc1ccc2c(c1)C(=O)c1ccccc1-2)c1ccccc1
inactive: SR leukemia 81.7% | RPMI-8226 leukemia 63.5% | OVCAR-8 ovarian 37.8% | OVCAR-5 ovarian 85.9% | OVCAR-4 ovarian 15.9% | SK-OV-3 ovarian 110% | IGROV1 ovarian 73.4% | OVCAR-3 ovarian 79.5% | HS 578T breast 90.6% | NCI/ADR-RES ovarian 70.4%

CN[C@@H]1C(OC2[C@H](O[C@H]3[C@H](O)[C@@H](O)[C@H](N=C(N)N)[C@@H](O)[C@@H]3N=C(N)N)OC(C)[C@]2(O)CO)OC(CO)C(O)C1O (some centres undefined)
inactive: SR leukemia 102% | RPMI-8226 leukemia 103% | OVCAR-8 ovarian 103% | OVCAR-5 ovarian 102% | OVCAR-4 ovarian 111% | SK-OV-3 ovarian 112% | IGROV1 ovarian 105% | OVCAR-3 ovarian 116% | HS 578T breast 112% | NCI/ADR-RES ovarian 105%

Cc1cc(C)c(C(=O)c2cccs2)c(C)c1
inactive: SR leukemia 86.1% | RPMI-8226 leukemia 98.1% | OVCAR-8 ovarian 106% | OVCAR-5 ovarian 98.1% | OVCAR-4 ovarian 109% | SK-OV-3 ovarian 101% | IGROV1 ovarian 97.7% | OVCAR-3 ovarian 113% | HS 578T breast 109% | NCI/ADR-RES ovarian 105%

CC(C)OP(=O)(OC(C)C)c1ncc(-c2ccc(C(F)(F)F)cc2)c(NC2CCCCCC2)n1
active: SR leukemia -30.3% [33.3 µM] | RPMI-8226 leukemia -40.7% [33.3 µM] | OVCAR-8 ovarian 0.0612% [33.3 µM] | OVCAR-5 ovarian -89.1% [33.3 µM] | OVCAR-4 ovarian 2.6% [33.3 µM] | SK-OV-3 ovarian 8.69% [33.3 µM] | IGROV1 ovarian -11.2% [33.3 µM] | OVCAR-3 ovarian -96.8% [33.3 µM] | HS 578T breast -30.1% [33.3 µM] | NCI/ADR-RES ovarian 3.22% [33.3 µM]

C[C@]12CCC(=O)C=C1CCC1C2[C@@H](O)C[C@@]2(C)C1CC[C@]2(O)C(=O)COC(=O)CCC(=O)O (some centres undefined)
inactive: SR leukemia 105% | RPMI-8226 leukemia 63.6% | OVCAR-8 ovarian 95.6% | OVCAR-5 ovarian 99.4% | OVCAR-4 ovarian 102% | SK-OV-3 ovarian 89% | IGROV1 ovarian 93.6% | OVCAR-3 ovarian 123% | HS 578T breast 138% | NCI/ADR-RES ovarian 95.7%

COc1ccc2nc(NC(=O)CN3CCn4c(nnc4C(F)(F)F)C3)sc2c1
inactive: SR leukemia 87.8% | RPMI-8226 leukemia 90% | OVCAR-8 ovarian 96.5% | OVCAR-5 ovarian 97.9% | OVCAR-4 ovarian 104% | SK-OV-3 ovarian 105% | IGROV1 ovarian 92.8% | OVCAR-3 ovarian 93.7% | HS 578T breast 97% | NCI/ADR-RES ovarian 93.6%

COc1cccc(-c2nc3cc(NC(=O)c4ccc(Cl)c(C#N)c4)ccc3o2)c1
active: RPMI-8226 leukemia -2.38% | OVCAR-8 ovarian -54.6% | OVCAR-4 ovarian -90.4% | OVCAR-3 ovarian -30.6% | NCI/ADR-RES ovarian 3.74%
inactive: SR leukemia 38.2% | OVCAR-5 ovarian 73.3% | SK-OV-3 ovarian 15.6% | IGROV1 ovarian 72.4% | HS 578T breast 39.1%

O=C(O)CCC(=O)OC[C@@H](NC(=O)C(Cl)Cl)[C@H](O)c1ccc([N+](=O)[O-])cc1
inactive: SR leukemia 95.9% | RPMI-8226 leukemia 89.5% | OVCAR-8 ovarian 94.4% | OVCAR-5 ovarian 93.5% | OVCAR-4 ovarian 102% | SK-OV-3 ovarian 107% | IGROV1 ovarian 97.2% | OVCAR-3 ovarian 121% | HS 578T breast 111% | NCI/ADR-RES ovarian 101%

O=C(NC1CCCCC1)c1ccc(Nc2ncnc3c2cnn3-c2ccccc2)cc1
active: HS 578T breast 0.218%
inactive: SR leukemia 67.5% | RPMI-8226 leukemia 89.5% | OVCAR-8 ovarian 21.6% | OVCAR-5 ovarian 80.3% | OVCAR-4 ovarian 30.3% | SK-OV-3 ovarian 54% | IGROV1 ovarian 71.1% | OVCAR-3 ovarian 87.4% | NCI/ADR-RES ovarian 74.2%

CO[C@H]1/C=C/O[C@@]2(C)Oc3c(C)c(O)c4c(O)c(c(/C=N/N5C(C)CN(Cc6ccc(C#N)cc6)CC5C)c(O)c4c3C2=O)NC(=O)/C(C)=C\C=C\[C@H](C)[C@H](O)[C@@H](C)[C@@H](O)[C@@H](C)[C@H](OC(C)=O)[C@@H]1C (some centres undefined)
inactive: SR leukemia 19.3% | OVCAR-8 ovarian 49.7% | OVCAR-5 ovarian 27.1% | OVCAR-4 ovarian 39.7% | SK-OV-3 ovarian 18.5% | IGROV1 ovarian 40.6% | HS 578T breast 45.6% | NCI/ADR-RES ovarian 40.1%
active: RPMI-8226 leukemia -6.25% | OVCAR-3 ovarian -21.1%

CCN(CC)CCNCC(=O)Oc1ccc(/C=C/C(=O)CC(=O)/C=C/c2ccc(OC(=O)CNCCN(CC)CC)c(OC)c2)cc1OC
inactive: OVCAR-5 ovarian 36.6% | OVCAR-4 ovarian 44.3% | SK-OV-3 ovarian 27.3% | OVCAR-3 ovarian 13.3% | NCI/ADR-RES ovarian 71.6%
active: SR leukemia -1.72% | RPMI-8226 leukemia -46.2% | OVCAR-8 ovarian 3.99% | IGROV1 ovarian -24.5% | HS 578T breast -3.97%

O=CNc1ccc2c(c1)Cc1cc([N+](=O)[O-])ccc1-2
inactive: SR leukemia 31.6% | RPMI-8226 leukemia 35.6% | OVCAR-8 ovarian 41.3% | OVCAR-5 ovarian 36.2% | OVCAR-4 ovarian 74.5% | SK-OV-3 ovarian 12.8% | IGROV1 ovarian 30.7% | OVCAR-3 ovarian 16.1% | HS 578T breast 40.1%
active: NCI/ADR-RES ovarian 3.1%

ICCC(c1ccccc1)(c1ccccc1)c1ccccc1
active: SR leukemia -28.7%
inactive: RPMI-8226 leukemia 20% | OVCAR-8 ovarian 70.8% | OVCAR-5 ovarian 82.6% | OVCAR-4 ovarian 50.8% | SK-OV-3 ovarian 74.6% | IGROV1 ovarian 61.7% | OVCAR-3 ovarian 58.1% | HS 578T breast 48.3% | NCI/ADR-RES ovarian 74.6%

O=C1C2C(C(=O)N1CC[Se][Se]CCN1C(=O)C3C(C1=O)[C@H]1C=C[C@@H]3C1)[C@H]1C=C[C@@H]2C1 (some centres undefined)
active: SR leukemia 4.3% | RPMI-8226 leukemia -43.7% | OVCAR-8 ovarian -80.7% | OVCAR-5 ovarian -15.4% | OVCAR-4 ovarian -33.3% | SK-OV-3 ovarian -50% | IGROV1 ovarian -47.2% | OVCAR-3 ovarian -58% | HS 578T breast -11.4% | NCI/ADR-RES ovarian -10.9%

O=C1CSC(c2ccccc2O)N1c1nnc(Cn2ccnc2)o1 (centres undefined)
inactive: SR leukemia 43.9% | RPMI-8226 leukemia 36.1% | OVCAR-8 ovarian 58.8% | OVCAR-5 ovarian 97.2% | OVCAR-4 ovarian 64.4% | SK-OV-3 ovarian 74.2% | IGROV1 ovarian 67.7% | OVCAR-3 ovarian 37.8% | HS 578T breast 80.6% | NCI/ADR-RES ovarian 26%

O=C(Nc1cccc(Cl)c1)Nc1cccc(Cl)c1
active: RPMI-8226 leukemia 3.08%
inactive: SR leukemia 66.4% | OVCAR-8 ovarian 77% | OVCAR-5 ovarian 86.8% | OVCAR-4 ovarian 62.4% | SK-OV-3 ovarian 93.4% | IGROV1 ovarian 91.4% | OVCAR-3 ovarian 15.1% | HS 578T breast 80.7% | NCI/ADR-RES ovarian 55.6%

N/C(=N\c1nc2ccccc2s1)NC(=O)Nc1ccccc1Cl
inactive: RPMI-8226 leukemia 10.1% | OVCAR-8 ovarian 15.5% | OVCAR-5 ovarian 32.5% | OVCAR-4 ovarian 69.3% | SK-OV-3 ovarian 31.8% | IGROV1 ovarian 20.8% | HS 578T breast 30%
active: SR leukemia 9.92% | OVCAR-3 ovarian -14.2% | NCI/ADR-RES ovarian 6.38%

CCOC(=O)C1=CCC(n2cc(C)c(=O)[nH]c2=O)O1 (centres undefined)
inactive: SR leukemia 94.8% | RPMI-8226 leukemia 106% | OVCAR-8 ovarian 97.9% | OVCAR-5 ovarian 113% | OVCAR-4 ovarian 105% | SK-OV-3 ovarian 109% | IGROV1 ovarian 86.3% | OVCAR-3 ovarian 108% | HS 578T breast 104% | NCI/ADR-RES ovarian 101%

CC(=O)c1nn(-c2ccccc2)c(=Nc2ccccc2)cc1C
inactive: SR leukemia 99.3% | RPMI-8226 leukemia 100% | OVCAR-8 ovarian 96.7% | OVCAR-5 ovarian 90.5% | OVCAR-4 ovarian 96.9% | SK-OV-3 ovarian 108% | IGROV1 ovarian 106% | OVCAR-3 ovarian 113% | HS 578T breast 114% | NCI/ADR-RES ovarian 100%

COc1cnc2c(c1)C(=O)c1c-2n(CCCN2CCOCC2)c(=O)c2cc(F)ccc12
active: SR leukemia 1.17% | RPMI-8226 leukemia -19.2% | OVCAR-8 ovarian 0.87% | OVCAR-5 ovarian -13.2% | SK-OV-3 ovarian -25.1% | OVCAR-3 ovarian -29.9% | NCI/ADR-RES ovarian 4.01%
inactive: OVCAR-4 ovarian 15.7% | IGROV1 ovarian 12.2% | HS 578T breast 12.5%

COc1ccc(-c2cnc(SCC(=O)Nc3ccc(-c4nc5ccccc5s4)cc3)n2-c2ccc(OC)cc2)cc1
inactive: SR leukemia 99.5% | RPMI-8226 leukemia 113% | OVCAR-8 ovarian 105% | OVCAR-5 ovarian 99% | OVCAR-4 ovarian 111% | SK-OV-3 ovarian 111% | IGROV1 ovarian 91.5% | OVCAR-3 ovarian 109% | HS 578T breast 105% | NCI/ADR-RES ovarian 107%

CC(=O)c1ccccc1NC(=O)C(C)(c1ccccc1)c1ccccc1
inactive: SR leukemia 65.9% | RPMI-8226 leukemia 57.3% | OVCAR-8 ovarian 90.2% | OVCAR-5 ovarian 91.3% | OVCAR-4 ovarian 97.9% | SK-OV-3 ovarian 103% | IGROV1 ovarian 101% | OVCAR-3 ovarian 103% | HS 578T breast 34.3% | NCI/ADR-RES ovarian 63.8%

COc1cc(-c2nc3sc4c(c3c(=O)[nH]2)CCCCCC4)cc(OC)c1OC
inactive: SR leukemia 15.5% | OVCAR-8 ovarian 25.2% | OVCAR-5 ovarian 37.8% | OVCAR-4 ovarian 61.6% | SK-OV-3 ovarian 14.2% | IGROV1 ovarian 34.5%
active: RPMI-8226 leukemia 7.95% | OVCAR-3 ovarian -3.03% | HS 578T breast 5.2% | NCI/ADR-RES ovarian -6.9%

CCCCc1n(Cc2ccc3ccccc3c2)cc[n+]1Cc1ccc2ccccc2c1
active: SR leukemia -44.1% | RPMI-8226 leukemia -39.9% | OVCAR-8 ovarian -35.8% | OVCAR-5 ovarian 8.66% | OVCAR-4 ovarian 9.46% | SK-OV-3 ovarian -3.39% | IGROV1 ovarian -57.9% | OVCAR-3 ovarian -80.1%
inactive: NCI/ADR-RES ovarian 87.9%
